Sampled rows, rich in hits. Any-hit rate of the full collection: about 19%.
HT1080NT lethal = qHTS for induction of synthetic lethality in tumor cells producing 2HG: qHTS for the HT-1080-NT fibrosarcoma cell line. hit rate 1.6% among 360,000. Potency, µM (series often up to 46.1 µM), for inactives: at the highest dose activity, negative = less viability, hits mostly cytotoxic. HT-1080-NT fibrosarcoma viability, CellTiter-Glo ATP luminescence, 48 h. AID 686970, 2013;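 note: NT is the 2HG producing partner of a matched IDH1 knockdown line; potency is the fitted concentration of half-maximal effect; 0% = DMSO-treated cells and -100% = media-only wells without cells; nearly all actives have a fitted effect of over 55% in size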
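750 cells/well, RPMI + 5% FBS; 2 h settle, compound pin-transfer, 48 h at 37 degrees C. CellTiter-Glo 10 min RT, luminescence. Normalized to DMSO and media-only wells.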
uPA surface inh = qHTS for Inhibitors of Cell Surface uPA Generation; cell surface uPA generation assay, qHTS; Potency, µM (highest dose often 38.3 µM), for the others: at the top dose activity change, negative = inhibition, usual class: inhibitors; hit rate 0.31% among 330,000; active = well fitted inhibition curve with a large enough effect; inconclusive = small, poorly fitted or top-dose-only effect; inactive = no such curve, though single readings can be large or run the other way; tested in mouse RAW 264.7 cells; note: potency is the fitted concentration of half-maximal effect; nearly all actives have a fitted effect of over 55% in size
HT1080 IDH1KD tx = qHTS for induction of synthetic lethality in tumor cells producing 2HG: qHTS for the HT-1080-IDH1KD cell line. HT-1080 IDH1 knockdown viability, ATP luminescence, 48 h. Potency, µM (series often up to 46.1 µM), for inactives: top-dose activity, negative = toxicity, hits mostly cytotoxic. hit rate 2% among 360,000. AID 686971, 2013;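 note: potency is the fitted concentration of half-maximal effect; 0% = DMSO wells and -100% = cell-free medium wells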
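Knockdown cells (IDH1KD HT-1080) received compounds 2 h after plating at 750 cells/well and were kept 48 h at 37 °C in 5% FBS RPMI. A CellTiter-Glo luminescence read gave % activity for curve fitting.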
IL1B secr inh = qHTS for Inhibitors of Inflammasome Signaling: IL-1-beta AlphaLISA Primary Screen | THP-1 LPS/ATP IL-1B secretion, AlphaLISA, 16 h; stronger effect = lower value | activity change, % at 57.5 µM | hit rate 4.7% among 360,000 | AID 743279, 2014; in the data active = activity change below about -50%; inconclusive = mostly about -30% to -49%
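Secreted IL-1B measured by AlphaLISA bead assay after 16 h compound exposure of THP-1 cells; compounds (final up to 57.5 uM) added 1 h before LPS (250 ng/mL) and ATP (1.25 mM) stimulation; lower signal means less secretion.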
DT40 TDP1 no CPT = qHTS for Inhibitors of human tyrosyl-DNA phosphodiesterase 1 (TDP1): qHTS in cells in absence of CPT; DT40 Tdp1-/- hTDP1 cells, no CPT, ATP luminescence, 48 h; Potency, µM (series often up to 46.2 µM), for the others: at the top dose activity change, negative = growth inhibition, hits mostly inhibitors; hit rate 15% among 420,000; note: potency is the fitted concentration of half-maximal effect; nearly all actives have a fitted effect of over 55% in size
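Camptothecin absent (DMSO only). Human TDP1-complemented DT40 knockout cells, 400 cells/well, 37 °C for minimum 48 hr; ATP measured via CellTiter-Glo, 30 min dark incubation, luminescence.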
TDP1 cell CPT = qHTS for Inhibitors of human tyrosyl-DNA phosphodiesterase 1 (TDP1): qHTS in cells in presence of CPT; AID 686979, 2013; chicken DT40 Tdp1-/-;hTDP1 cells + 20 nM CPT, ATP luminescence, 48 h; hit rate 12% among 420,000; Potency, µM (series often up to 46.2 µM), for the others: top-dose activity change, negative = growth inhibition, actives largely listed as inhibitors; note: potency is the fitted concentration of half-maximal effect; nearly all actives have a fitted effect of over 55% in size
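Chicken DT40 Tdp1-/- cells stably complemented with human TDP1 were seeded at 400 cells/well in medium containing 20 nM camptothecin, exposed to pin-transferred compounds, and grown at 37 °C for at least 48 hr. Viability was read as ATP luminescence.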
* marks the source's active call; other numbers are inactive results; u = inconclusive; x = no result shown; [ ] = remark or other dose. Unless noted, calls come from the whole dose curve; as a rule, active = well fitted curve in the direction sought with a large enough effect; inconclusive = small, poorly fitted or top-dose-only effect, or another doubt; inactive = no such curve, though single readings can be large; an effect the other way counts as inactive or inconclusive. Unless noted, % is set by controls: 0 for no effect and ±100 for the full control effect.

SMILES	HT1080NT lethal	uPA surface inh	HT1080 IDH1KD tx	IL1B secr inh	DT40 TDP1 no CPT	TDP1 cell CPT
Cc1nnc(SCc2cc(=O)[nH]c(Nc3nc(C)c4cc(C)c(C)cc4n3)n2)s1	36%	6%	15%	-11	-1%	u
CCOc1ccccc1-c1nc(CN2CCN(C(=O)c3ccco3)CC2)c(C)o1	24%	-5%	21%	-1	-20%	-9%
CC(Cl)C(=O)NC(=O)NC12CC3CC(CC(C3)C1)C2 (stereo not drawn)	-8%	-4%	-6%	0	21µM*	16µM*
CCn1cc(/C=C(\NC(=O)c2ccccc2F)C(=O)N2CCN(C)CC2)c2ccccc21	2%	x	4%	-29	-29%	u
Cc1ccc(C)c(S(=O)(=O)NCc2ccc(C(=O)NCc3ccccn3)cc2)c1	-1%	5%	-4%[9.24 µM]	9	-27%	-8%
CC(C)NC(=O)N1CC2(CCN(C(=O)c3ccco3)CC2)C1	x	x	x	x	11%	10%
O=C(NC1C2CCCC1CN(C1CC1)C2)c1ccc(Cl)cc1 (stereo not drawn)	15%	19%	11%	-19	29µM*	u
COc1cccc(CC2(CO)CCCN(C/C=C/c3ccccc3OC)C2)c1 (stereo not drawn)	-27%	0%	-29%	-5	u	u
S=C(N/N=C1\CCc2ccccc21)NC1CCCCC1	-3%	u	-14%	39	23µM*	u
Cc1ccc(/C=C/C(=O)NC2CCCCCCC2)o1	-2%	-18%	u	-104*	3.7µM*	2.6µM*
Cc1cc(C)cc(NC(=O)c2ccc3c(O)c(S(=O)(=O)c4ccccc4)c(=O)[nH]c3c2)c1	x	x	x	x	18%	12%
CCOC(=O)c1nc(NNC(=O)c2ccc([N+](=O)[O-])cc2)sc1C	u	-14%	7.3µM*	-7	u	u
O=C(/C(=C/c1ccc(Cl)cc1)c1nc2ccccc2[nH]1)c1ccccc1	2.9µM*	-13%	4.1µM*	-101*	7.3µM*	13µM*
CN1CCN(CCOc2ccc(Cl)c(Cl)c2)CC1	-12%	1%	-17%	7	u	16µM*
CC(C)c1ccc2c(c1)C(N1CCN(C)CC1)Cc1cccnc1S2 (stereo not drawn)	u	-10%	u	u	-93%	u
CCOc1cc(CNCCO)cc(Br)c1OCc1ccc(Cl)cc1	u	2%	u	-16	u	26µM*
O=S(=O)(c1cccc(Br)c1)N1CCN(c2ncnc3scc(-c4ccccc4)c23)CC1	4%	-5%	-2%	55	u	u
Cc1ccc2[nH]cc(CCNC(=O)CN3C(=O)c4ccccc4C3=O)c2c1	8%	11%	18%	23	18%	-1%
CCOc1ccccc1NC(=O)CSc1nc2c(oc3ccccc32)c(=O)n1-c1ccc(F)cc1	x	x	x	x	6.5µM*	8.2µM*
Cc1ccc(C)c(Cn2c(=O)n(C(C)C)c(=O)c3oc4ccccc4c32)c1	x	x	x	x	-2%	9%
Cc1ccccc1-n1c(CSC(=N)N)nc2ccccc2c1=O	9%	-5%	3%	0	u	21µM*
Clc1ccc(CCNc2nc3ccccc3c3nc(-c4ccccc4)nn23)cc1	x	x	x	x	12µM*	u
CCOC(=O)[C@]12CCCC=C1N(Cc1ccco1)C(=O)[C@H](CC(=O)NCCc1ccccc1OC)C2	1%	x	0%	-3	u	u
CC(/C=C/c1ccc(N(C)C)cc1)=N/N=C1/NC(=O)CC(C(=O)Nc2ccc(Cl)cc2)S1 (stereo not drawn)	u	-3%	16µM*	-6	-23%	-28%
CCc1cc2c(Sc3nc4ccccc4s3)ncnc2s1	5.2µM*	u	u	u	9.2µM*	5.2µM*
SMILES	HT1080NT lethal	uPA surface inh	HT1080 IDH1KD tx	IL1B secr inh	DT40 TDP1 no CPT	TDP1 cell CPT
Cc1ccsc1C(=O)N1CC(=O)Nc2ccccc21	u	-13%	18µM*	-20	23µM*	u
CC1CCc2nc(-c3cc4ccc(O)cc4oc3=O)sc2C1 (stereo not drawn)	x	x	x	x	u	-8%
Cc1noc(C)c1S(=O)(=O)N1CCC(C(=O)c2ccccc2)CC1	11%	-1%	5%	21	-6%	2%
Cc1ccc(C(=O)NCC(=O)OC(C)C(=O)Nc2ccc(N3CCOCC3)cc2)s1 (stereo not drawn)	-5%	4%	21%	-2	-1%	-21%
OCC1OC(c2ccccc2)OC2COC(c3ccccc3)OC12 (stereo not drawn)	-5%	-1%	-8%	-4	-19%	-2%
Cn1cc(-c2nc3cnc(Oc4ccccc4)nc3n(C)c2=O)c2ccccc21	x	x	x	x	6%	3%
COc1cccc(OC)c1C(=O)OCC(=O)N(c1ccccc1)C1CCCCC1	-6%	-6%	-15%	-4	8.2µM*	15µM*
CCN1C(=O)[C@H]2[C@@H](c3ccc(-c4ccc(OC)cc4)cc3)N3CCC[C@@]3(C(=O)OC)[C@H]2C1=O	9%	-3%	-1%	14	15µM*	u
CCN1C(=O)C(O)(C2COC(C)(C)CC2=O)c2cc(Br)ccc21 (stereo not drawn)	16µM*	u	u	-9	1.2µM*	1.3µM*
COc1ccc(CNc2ncnc3ccc(-c4ccccc4C#N)cc23)c(OC)c1	x	x	x	x	-9%	u
CCCCCCNC(=O)c1c(O)c2cccc3c2n(c1=O)CCC3	0%	6%	9%	21	29µM*	u
CC1(C)Cc2ccccc2C(/C(=N\Nc2cccc(Cl)c2)C(N)=O)=N1	21µM*	3%	21µM*	-54*	u	u
CCCN1CCC(=O)N([C@H](CSc2ccc(Br)cc2)Cc2ccccc2)CC1	-27%	1%	-24%	-9	u	u
N#Cc1c(N)n(CCc2ccc(F)cc2)c2nc3ccccc3nc12	-20%	-1%	-14%	-57*	u	u
Cc1cccc(NC(=O)C2CCN(C(=O)c3ccccc3C)CC2)n1	10%	-2%	0%	7	-13%	-10%
CCCCOC(=O)c1ccc(N=Nc2c(C)c(C#N)c(O)[nH]c2=O)cc1	-6%	-4%	-4%	47	23µM*	u

Source: PubChem (National Center for Advancing Translational Sciences (NCATS))
